Laboratory results published in PubChem BioAssay AID624202 (National Center for Advancing Translational Sciences (NCATS), 2012).
The campaign covered roughly 380,000 compounds. About 4,000 (1.1%) were called active. Roughly 3% stayed inconclusive and do not appear here. This is one part of a sample in which actives are shown more often than they occur. Values without a mark were called inactive. Calls come from the whole dose curve; as a rule, active = well fitted activation curve with a large enough effect; inconclusive = small, poorly fitted or top-dose-only effect; inactive = no such curve, though single readings can be large or run the other way.

Assay: qHTS Assay to Identify Small Molecule Activators of BRCA1 Expression; note: nearly all actives have a fitted effect of over 80% in size
Settings: MCF7-BRCA1-FFLuc reporter, luminescence, 48 h; series mostly up to 46.1 µM; activation: at the top concentration
Outline: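 Cells: MCF7-BRCA1-FFLuc, 2000/well. Exposure: 48 h, 37 °C, 5% CO2. Read: luminescence, 15 min post-substrate. Controls: genistein 10 microM (maximal activation), DMSO (neutral).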

| SMILES | activation [%] | Potency |
| --- | --- | --- |
| Cc1cc(C(F)(F)F)nc(SCC(=O)Nc2nccs2)n1 | 0.479 | – |
| COc1ccc(/C=C/C(=O)Nc2ccc(C34CC5CC(CC(O)(C5)C3)C4)cc2)cc1OC | -26.3 | – |
| O=C(c1cccc(Cl)c1)N1CCN(CCc2ccncc2)CC1 | 9.44 | – |
| Cc1ccccc1CCNC(=O)C1CCN(c2nc3ccccc3nc2C(F)(F)F)CC1 | 11 | – |
| Nc1c(C(=O)Nc2ccc3c(c2)OCCO3)nnn1Cc1ccccc1 | – | 4.47 µM (active) |
| Cc1ccc(-c2nc(C#N)c(NCCCn3ccnc3)o2)cc1 | – | 4.47 µM (active) |
| CCC(CC)NC(=O)CSc1nnc(-c2c[nH]c3ccccc23)o1 | 0 | – |
| CCOC(=O)CNc1nc(Cl)nc(Nc2ccccc2)n1 | – | 15.8 µM (active) |
| CCN(CC)C(=O)c1nc[nH]c1C(=O)N(C)Cc1ccccc1 | 5.79 | – |
| C=CCNC(=O)c1cc(-c2ccccc2O)on1 | – | 5.62 µM (active) |
| COc1cc(OC)c(OC)cc1/C=C1\C=Cc2ccccc21 | -1.54 | – |
| CC(=O)c1cccc(NC(=O)Nc2ccc(C)cc2)c1 | – | 14.1 µM (active) |
| CN(C)C(CNC(=O)c1cc2ccccc2o1)c1ccccc1 (configuration not stated) | -8.03 | – |
| COc1ccc(NC(=O)Cn2c(=O)cc(C)c3c(C)nn(-c4cccc(Cl)c4C)c32)cc1OC | 6.76 | – |
| CCOC(=O)c1sc(N)c(C#N)c1COC(=O)C1=COCCO1 | -3.85 | – |
| Cc1cc(C)cc(NC(=O)NC2CCCCCCC2)c1 | 32.7 | – |
| Cc1cc(Cl)ccc1OCCCC(=O)NCc1ccccn1 | -1.52 | – |
| Cc1ccc(NC(=O)Nc2ccccc2)c(Br)c1 | – | 1.58 µM (active) |
| COc1cccc(Nc2ncccc2C(=O)O)c1 | – | 11.2 µM (active) |
| CCN=C1S/C(=C\c2cc(Br)ccc2OCC(=O)OCC)C(=O)N1CC | -28.2 | – |
| CN(C)c1ccc(C(CC(=O)O)C(=O)O)cc1 (configuration not stated) | -8.28 | – |
| COc1ccc(CCNc2ncnc3onc(-c4ccc(Cl)cc4)c23)c(OC)c1 | -32.5 | – |
| CCn1c(CNC(=O)C23CC4CC(CC(C4)C2)C3)nnc1SCC(=O)Nc1ccc(OC)cc1 | 22 | – |
| COc1ccc(CN(Cc2ccccc2)C(=O)c2ccc(O)cc2)cc1COc1ccc(NC(C)=O)cc1 | -5.58 | – |

| SMILES | activation [%] | Potency |
| --- | --- | --- |
| CC(C)CNC(=S)Nc1ccc(F)cc1 | – | 10 µM (active) |
| COc1cc(CN(C(=O)c2ccccc2Br)c2ccccn2)cc(OC)c1OC | 2.76 | – |
| Cc1ccccc1NC(=O)Cn1c(=O)n(CCc2ccccc2)c(=O)c2ccccc21 | -32.7 | – |
| Cc1ccc(S(=O)(=O)n2nc(C)c(S(=O)(=O)N3CCCCCC3)c2C)cc1 | 1.48 | – |
| Cc1cc(NC(=O)c2ccc(-c3ccc(Cl)cc3)o2)cc(-c2nc3ncccc3o2)c1O | 16.6 | – |
| COc1ccc(COC(=O)c2n[nH]c3ccccc23)cc1F | – | 14.1 µM (active) |
| COc1ccc2nc(SCC(=O)Nc3c(C)cc(C)cc3C)[nH]c2c1 | 4.09 | – |
| CN(C(=N)N)c1ccc(/C=C2\C=Cc3ccccc32)cc1 | 45.5 | – |
| CC(=O)c1cc(-c2ccccc2)n(CCC(=O)NC2CCCCCC2)c1C | -25.7 | – |
| CCCCSc1nnc(-c2ccc(C)cc2)o1 | – | 1.78 µM (active) |
| Cc1sc2ncnc(N3CCC(C(=O)Nc4nc5ccc(Cl)cc5s4)CC3)c2c1C | -10.5 | – |
| COc1cc(Cl)c(C)cc1NC(=O)CN1CCCCCC1 | 15.9 | – |
| CCOc1ccc(N(C)S(=O)(=O)c2cc(-c3cnc(C)o3)ccc2OC)cc1 | -1.24 | – |
| O=C(C=CC(=O)Nc1ccc(F)cc1F)Nc1ccc(F)cc1F | 11.6 | – |
| COc1ccccc1C(=O)NCCC(=O)NC1=NCCS1 | -5.3 | – |
| CN(C)c1ccc(N/C=C/C(=O)C(F)(F)F)cc1 | 17.9 | – |
| CCCCOC(=O)Nc1nccs1 | 57.8 | – |
| CCOC(=O)c1cccc(NS(=O)(=O)c2cc(-c3cnc(C)o3)ccc2OC)c1 | -14.7 | – |
| CC(C)(C)C(=O)Nc1cccc(-c2ccc[nH]2)n1 | 14.2 | – |
| CC(O)c1ccc(OCCN(C)c2ccccn2)cc1 (configuration not stated) | – | 11.2 µM (active) |
| COc1ccc(CCNc2nc(-c3ccc(F)cc3)cc(C(F)(F)F)n2)cc1OC | -34.7 | – |
| O=C(Nc1ccc(O)cc1)c1ccc(NC(=O)c2ccco2)cc1 | – | 3.16 µM (active) |
| CCc1ccccc1NC(=O)Cn1c(=O)n(CC2CCC(C(=O)NCCc3ccccc3)CC2)c(=O)c2ccccc21 (configuration not stated) | 5.1 | – |
| CN1CCN(/[N+]([O-])=N/Oc2ccc([N+](=O)[O-])cc2[N+](=O)[O-])CC1 | -3.67 | – |

| SMILES | activation [%] | Potency |
| --- | --- | --- |
| CCC(=O)Nc1ccc(C(=O)Nc2cccc(OC)c2)cc1 | – | 12.6 µM (active) |
| CN(C)c1ccc(/C=N\Nc2ccc([N+](=O)[O-])cc2[N+](=O)[O-])cc1Cl | 4.33 | – |
| O=C(CN1CCCCCC1)Nc1ccc(Cl)cc1F | -8.5 | – |
| C/C(=C/c1ccccc1)C(=O)N1CCN(c2ccccc2)CC1 | -4.42 | – |
| O=C(Cc1c[nH]c2ccccc12)N/N=C/c1cccc(F)c1 | -8.13 | – |
| CCCCNC(=O)c1ccc2c(c1)NC(=O)C(C(C)C)N2 (configuration not stated) | -10.7 | – |
| Cc1ccc(OCc2cc(C(=O)N(C)CCn3ccnc3C)no2)cc1C | 33.8 | – |
| CCOc1cc(C2c3c(-c4ccc(Br)cc4)n[nH]c3C(=O)N2c2ccc(Cl)cc2)ccc1O (configuration not stated) | -76.9 | – |
| Cc1cc(C)cc(-n2ccnc2SCC(=O)Nc2nc3ccccc3s2)c1 | 9.67 | – |
| S=C(Nc1ccc(Br)cc1)NC1CCN(Cc2ccccc2)CC1 | 5.12 | – |
| O=C1COc2ccc(-c3csc(-c4ccc(Cl)cc4)n3)cc2N1 | -0.092 | – |
| O=C(NCc1ccccc1Cl)C1CCCO1 (configuration not stated) | 11.4 | – |
| Cc1ccc(-c2nnc3ccc(SCC(N)=O)nn23)cc1 | 19.8 | – |
| O=C(Nc1ccc([N+](=O)[O-])cc1)c1cnn2c1NC(=C1CC1)C=C2C(F)F | -12 | – |
| O=C(CSc1nc2ccccc2o1)N1CCN(c2ccccc2)CC1 | -2.33 | – |
| CSc1nn(Cc2cccc(C)c2)c(N)c1S(=O)(=O)c1ccccc1 | -23 | – |
| O=C(CC1Oc2ccccc2NC1=O)NCc1ccc(F)cc1 (configuration not stated) | 12.5 | – |
| COCc1nc2ccccc2n1Cc1ccccc1Br | -0.381 | – |
| COC(=O)/C=C/C(=O)NCc1ccco1 | 7.24 | – |
| CC1=C(C(=O)OCc2ccc(C)cc2)C(c2c(Cl)cccc2Cl)CC(=O)N1 (configuration not stated) | 13 | – |
| CC(C)=CCc1c(O)c(CC=C(C)C)c2occ(-c3ccc(O)cc3)c(=O)c2c1O | -9.95 | – |
| O=C(NCCc1ccccc1)Oc1ccc(Cl)cc1 | – | 12.6 µM (active) |
| COc1ccc(N(CC(=O)NCCc2ccc(Cl)cc2)S(=O)(=O)c2c(C)nn(C)c2C)cc1 | -29.5 | – |
| COc1ccc(-c2noc(-c3cccc(OC)c3OC)n2)cc1OC | – | 3.98 µM (active) |
